# From PubChem BioAssay AID2551 (National Center for Advancing Translational Sciences (NCATS), 2010)
# Among all 310,000 compounds or so, about 17,000 (5.5%) were called active. Roughly 11% stayed inconclusive and do not appear here. The list comes from a sample in which actives are over-represented; it also holds similar structures and randomly drawn compounds. Unmarked numbers belong to inactive results. Calls come from the whole dose curve; as a rule, active = well fitted inhibition curve with a large enough effect; inconclusive = small, poorly fitted or top-dose-only effect, or effect the other way; inactive = no such curve, though single readings can be large or run the other way.
# Biological target: Nuclear receptor ROR-gamma (Mus musculus) (UniProt P51450)
# Experiment: qHTS for inhibitors of ROR gamma transcriptional activity; note: nearly all actives have a fitted effect of over 60% in size
# Settings: Drosophila S2 Gal4-RORgamma UAS-luciferase reporter, 20 h; series mostly up to 53.6 µM; activity change, negative = inhibition: at the top concentration
# In short: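 Using a luciferase readout, inhibitors were identified by reduced reporter activity in Drosophila cells coexpressing a copper-inducible Gal4–ROR gamma fusion and UAS-driven Photinus luciferase, incubated 20 hr after 700 uM copper sulfate.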
# % is set by controls: 0 for no effect and ±100 for the full control effect; potency is the fitted concentration of half-maximal effect.
# Chain of Nuclear receptor ROR-gamma (Mus musculus) (P51450 whole entry, looked up): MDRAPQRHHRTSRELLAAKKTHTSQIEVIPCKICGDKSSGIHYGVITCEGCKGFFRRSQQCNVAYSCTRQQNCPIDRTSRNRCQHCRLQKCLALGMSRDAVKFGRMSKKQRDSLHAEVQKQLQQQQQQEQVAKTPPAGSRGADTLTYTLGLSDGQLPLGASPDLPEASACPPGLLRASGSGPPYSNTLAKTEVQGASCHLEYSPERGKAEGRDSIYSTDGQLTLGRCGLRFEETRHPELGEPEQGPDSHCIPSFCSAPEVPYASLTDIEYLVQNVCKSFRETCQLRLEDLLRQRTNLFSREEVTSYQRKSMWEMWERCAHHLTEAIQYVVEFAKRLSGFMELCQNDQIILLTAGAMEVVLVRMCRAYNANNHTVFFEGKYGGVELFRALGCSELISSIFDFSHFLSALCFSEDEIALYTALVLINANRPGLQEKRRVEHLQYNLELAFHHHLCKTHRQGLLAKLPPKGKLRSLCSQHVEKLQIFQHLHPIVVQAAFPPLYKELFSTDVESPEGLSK
Structure (SMILES),"activity change, negative = inhibition",Potency
Cc1ccc2c(c1)c1ncn(CCC3=CCCCC3)c(=O)c1n2C,4.27%,
O=C(O)c1ccc(/C=N/NC(=O)c2ccc(Br)cc2)cc1,-14.5%,
Cc1cc(F)ccc1NC(=S)NCCc1ccccc1,,5.62 µM (active)
CC(C)c1cc(C(=O)N/N=C/c2ccoc2)c(O)c(C(C)C)c1,,5.62 µM (active)
Cc1ccc(S(=O)(=O)CC(=O)NC(C)c2ccccc2)cc1 (centres undefined),21%,
CCOC(=O)CN/C=C(\C#N)c1ccc(F)cc1,4.9%,
CCOC(=O)C(=O)Nc1nc(-c2ccccc2)c(CC)s1,-31.4%,
Cc1ccsc1C(=O)N[C@@H](C)c1nnc2ccccn12,6.89%,
CCOc1ccc(-c2n[nH]c(=S)n2/N=C/c2cc3c(cc2[N+](=O)[O-])OCO3)cc1,-47.7% [at 10 µM],
COc1ccc(NC(=O)CCn2ccnc2)c(OC)c1,-5.83%,
Cc1ccc(N(C(=O)CNC(=O)c2ccco2)C(C(=O)NC2CCCC2)c2ccncc2)cc1 (centres undefined),1.7%,
Cc1ccc(F)c(NC(=O)CCOc2ccccc2C)c1,-20.8%,
Cc1ccc(C(=O)Oc2ccc(C(=S)N3CCOCC3)cc2)cc1,29.2%,
Cc1cccc(CNS(=O)(=O)c2ccc(-c3cnc(C4CC4)o3)cc2)c1,-23.2%,
Cc1c(CC(=O)NCC(=O)NCC(=O)O)c(=O)oc2cc3oc4c(c3cc12)CCCC4,-13.2%,
Cc1cccc(C(=O)NC(=S)N2CCN(c3ccc([N+](=O)[O-])cc3)CC2)c1,,0.447 µM (active)
Cc1cc(-c2ccc(/C=N/n3cnnc3)o2)c([N+](=O)[O-])cc1C,33.2%,
CCOc1ccc(NC(=S)N2CCC(NC(=O)c3ccccc3)CC2)cc1,0.515%,
C=CCNC(=O)c1csc(-c2ccccc2)n1,12.6%,
COc1ccccc1N1CCN(S(=O)(=O)CCNC(=O)c2ccc(OC(C)C)cc2)CC1,38%,
CCCOc1ccc(-c2c(C(=O)N/N=C/c3ccco3)nnn2-c2nonc2N)cc1,,11.2 µM (active)
CCCCNC(=O)C1(O)c2ccccc2NC(=O)N1c1ccc(Cl)cc1 (centres undefined),0.468%,

Structure (SMILES),"activity change, negative = inhibition",Potency
CN(C)Cc1c(C(=O)N/N=C/c2ccccc2OCc2ccc(F)cc2)nnn1-c1nonc1N,-4.75%,
Cc1ccc(C2C3=C(Nc4[nH]n(-c5ccccc5)c(=O)c42)c2ccccc2C3=O)cc1 (centres undefined),-1.07%,
Cc1nc2ccccc2nc1N/N=C/c1ccc(O)cc1O,,11.2 µM (active)
COc1ccccc1-c1nnc(SCC(=O)Nc2cc(C)on2)o1,-33%,
Fc1ccc(Br)cc1/C=N/n1cnnc1,-8.64%,
CCCc1cc(=O)[nH]c(SCC(=O)N2CCN(S(=O)(=O)c3ccc(C)cc3C)CC2)n1,4.85% [at 10 µM],
CN(Cc1cccnc1)C(=O)c1cc(COc2ccc3ncccc3c2)on1,,4.47 µM (active)
O=C(Nc1ccc2nccnc2c1)c1ccco1,43%,
CCCCC(CCC(=O)Nc1ccc(C(=O)OCC)cc1)C(=O)O (centres undefined),-35%,
O=C1C(=O)N(CCCN2CCOCC2)C(c2ccc([N+](=O)[O-])cc2)/C1=C(\O)c1ccc2c(c1)OCCO2 (centres undefined),-5.32%,
CC(C)c1ccc(NC(=O)NC2CCCCC2)cc1,2.06%,
Cc1ccccc1N(C(=O)CNC(=O)c1cccs1)C(C(=O)NC1CCCC1)c1ccncc1 (centres undefined),20.7%,
CC(C)[C@H](NC(=O)OCc1ccccc1)C(=O)OCc1ccccc1,-28.3%,
Nc1nc(Nc2ccccc2F)nc(NC2CCCCC2)c1[N+](=O)[O-],16.6%,
CC(C)(C)c1ccc(CN2C(=O)c3ccccc3S2(=O)=O)cc1,22.5%,
COc1cc(NS(=O)(=O)c2ccc(N/C=C(\C=O)c3nc4cc(Cl)ccc4o3)cc2)nc(OC)n1,,14.1 µM (active)
CCOC(=O)c1ccc2[nH]c3c(c2c1)CCCC3NC=O (centres undefined),8.7%,
O=C(C/C(=N\NC(=O)c1ccccc1Br)C(F)(F)F)c1cccs1,,14.1 µM (active)
C/C(=N\N(C)C)c1ccc(OCCOc2ccc([N+](=O)[O-])cc2)cc1,26%,
CC1=CC(C)(C)NC(=S)N1c1ccccc1,,3.16 µM (active)
Cc1ccc(Nc2nc(N3CCOCC3)nc(N3CCOCC3)n2)cc1Cl,3.19%,
COC(=O)/C=C\C(=O)Nc1cccc([N+](=O)[O-])c1,,3.16 µM (active)

Structure (SMILES),"activity change, negative = inhibition",Potency
COc1ccc(C2=NS(=O)(=O)N(C)C(C(=O)N3CCCCC3)=C2)cc1,15%,
CCCCn1c(CCCNC(=O)CC)nc2ccccc21,-14.6%,
Cc1ccccc1-n1nnc2c(=O)oc3ccccc3c21,,7.94 µM (active)
CC(=O)c1ccc(N2CCN(CC(=O)Nc3ccccc3N3CCOCC3)CC2)cc1,32.1%,
Cc1ccc(OCCOc2cccc(/C=N/NC(N)=O)c2)cc1,-0.897%,
CC(C)Cn1c(=O)c2ccccc2n2c(CCC(=O)NCc3ccccn3)nnc12,-7.08%,
C=C(C)CNC(=S)N/N=C/c1ccccc1OCC(=O)O,,10 µM (active)
CCc1cccc(OC2OC(CO)C(O)C(O)C2NC(C)=O)c1 (centres undefined),-2.24%,
CCN(CC)S(=O)(=O)c1ccc(NC(=O)c2cnc(C)cn2)cc1,3.56%,
COc1ccc2[nH]c3c(C)c4cc[n+](C)cc4c(C)c3c2c1,-25%,
COc1ccc(NC(=O)CN2C(=O)COc3ccc(S(=O)(=O)N4CCOCC4)cc32)c(OC)c1,-9.23%,
O=C(CSc1cccc2cccnc12)N/N=C/c1cccnc1,,7.08 µM (active)
Cc1ccc(C(=O)NC23CC4CC(CC(C4)C2)C3)c(Cl)c1,29.1%,
COc1ccc(NC(=O)CCCNC(=O)Cn2cnc3sc4c(c3c2=O)CCCC4)cc1OC,11.9%,
CCOC(=O)c1c(C)[nH]c(C)c1S(=O)(=O)NCCCc1ccco1,15%,
C/C(=N/NC(=O)c1ccc(NC(=O)c2ccc(F)cc2)cc1)c1ccccc1,-31.3%,
O=C(c1cccc(Cl)c1)N1CCN(Cc2ccccc2)CC1,5.8%,
CCNC(=S)N(CCN(CC)CC)Cc1cc2cc3c(cc2[nH]c1=O)OCCO3,9.92%,
Cc1nc2cc(C(F)(F)F)ccc2n1CCNc1nc(-c2cc(Cl)c(N)c(Cl)c2)cs1,,17.8 µM (active)
O=C(NC1CCN(Cc2ccccc2)CC1)c1cc(Br)c(Br)[nH]1,6.64%,
CCc1ccc(NC(=O)CSc2nc3ccccc3c(=O)n2CCN2CCOCC2)cc1,42.2%,
Cn1c2c(c(=O)n(C)c1=O)CN(Cc1ccco1)CN2,0%,

Structure (SMILES),"activity change, negative = inhibition",Potency
Nc1nc(C23CC4CC(CC(C4)C2)C3)cs1,-0.833%,
C=CCn1c(=O)c(C(=O)Nc2ncccc2O)c(O)c2ccccc21,-18%,
COc1ccc(N2CCC(CNC(=S)Nc3c(C)cccc3C)C2)cc1 (centres undefined),,0.891 µM (active)
Cc1ccc(S(=O)(=O)NNC(=O)Nc2cccc3ccccc23)cc1,2.09%,
Cc1ccc(S(=O)(=O)Nc2ccc3ncccc3c2)cc1,-8.13%,
CN(CC(=O)Nc1c(Cl)cccc1Cl)C(=O)c1ccncc1,-13.7%,
Cc1ccc2cc(/C=N/Nc3ccc(C(=O)O)cc3)c(Cl)nc2c1,-43.4%,
CC(C)(C)n1nnnc1C(c1ccccc1F)N1CCN(C(=O)c2ccco2)CC1 (centres undefined),0.521%,
O=C(O)C[C@@H]1NC(=O)[C@H](Cc2ccccc2)NC1=O,-1.37%,
CC(=O)c1ccc(N2CCN(CC(O)c3ccccc3)CC2)cc1 (centres undefined),-14.4%,
Cc1ccc(-c2nc3ccccc3[nH]2)cc1NC(=O)c1sc2ccccc2c1Cl,-7.38%,
COc1cccc(Cn2cc(/C=N/NC(=O)c3cc(O)cc(O)c3)c3ccccc32)c1,-0.821%,
Cc1ccc(-c2nc(CSCC(=O)NC3CCN(Cc4ccccc4)CC3)c(C)o2)cc1,-2.39%,
C[C@H](NC(=O)c1nc[nH]c1C(=O)NCC(=O)OC(C)(C)C)C(=O)OCc1ccccc1,,11.2 µM (active)
COc1ccc(C)cc1Nc1n[n+](-c2ccccc2)c(-c2cccc(Cl)c2Cl)s1,,6.31 µM (active)
Cc1cccc(NC(=O)c2cccc(C(=O)Nc3cccc(C)c3C)n2)c1C,-10.9% [at 1.91 µM],
COc1ccccc1-c1n[nH]c2c1[C@H](C)CC[C@H]2C(C)C,,3.16 µM (active)
Cc1ccc(NC(=O)Nc2ccccc2)c(Br)c1,-14.6%,
Cc1[nH]c2ccccc2c1/C=N\NC(=O)Cn1nnc(-c2ccccc2)n1,7.95% [at 10 µM],
O=C(O)c1cc([N+](=O)[O-])c(Nc2cccc3ccccc23)c([N+](=O)[O-])c1,-7.65%,
Cc1ccc(CC2CC(=O)N(c3cc(C)ccc3C)C2=O)cc1 (centres undefined),29.6%,
COc1ccc(-n2nnnc2-c2nc3ccccc3s2)cc1,,12.6 µM (active)

Structure (SMILES),"activity change, negative = inhibition",Potency
Cc1cc(C)c2c(-c3ccc(F)cc3)c(C#N)c(=O)n(C)c2n1,-20%,
CCOC(=O)COn1c(=O)c(-c2ccc(OCC)cc2)[n+]([O-])c2ccccc21,4.06%,
CCCCn1c(=S)[nH]c2ncccc2c1=O,,2 µM (active)
CC(C)(C)NS(=O)(=O)c1ccc(NC(=O)C2CCCO2)cc1 (centres undefined),1.02%,
COc1ccc(C(=O)NC2CCN(C(=S)Nc3ccccc3)CC2)cc1,-22.9%,
COc1ccc(OCCC(=O)c2ccc(OC)cc2)cc1,-24.6%,
Nc1cc(N)nc(SCc2ccc(Cl)cc2)n1,31.9%,
COc1ccc(C(=O)N/N=c2\oc3ccccc3cc2C(N)=O)cc1,2.29%,
CC(=O)c1c(C)oc2ccc(NS(=O)(=O)c3ccccc3)cc12,13.9%,
CCCc1cc(=O)oc2cc(OCC(=O)Nc3ccc(CN4CCOCC4)cc3)c(Cl)cc12,-1.12%,
COc1ccc(C)cc1N(C(=O)Cn1nnc(-c2ccc(C)o2)n1)C(C(=O)NC1CCCC1)c1ccncc1 (centres undefined),50.5%,
Cc1cc(C)nc(SCC(=O)c2ccc(Cl)cc2)n1,-15.7%,
COCCNc1nc(N)c([N+](=O)[O-])c(N2CCCCCC2)n1,21.8%,
COc1ccc(NS(=O)(=O)c2ccc(Oc3c(C#N)cccc3C#N)cc2)cc1,,7.94 µM (active)
COc1cccc(N(CC(=O)NCc2ccccc2)C(=O)CCC(=O)Nc2nccs2)c1,-25.1%,
S=C1NC(c2ccccc2)=NCN1c1ccc(Br)cc1,,8.91 µM (active)
Cc1ccc2c(c1)C(c1ccccc1)N(C(=O)c1ccc(F)cc1)CC(=O)N2 (centres undefined),11.4%,
CC1CCCC(C)N1CCCNC(=O)c1cc2c(=O)n(C)c3ccccc3c2n1C (centres undefined),2.79%,
COc1ccc(C(=O)NCCCN2CCOCC2)cc1Br,0.497%,
Cc1ccc(-n2nc3c(=O)n(C(C)C(=O)NCc4ccc5c(c4)OCO5)nc(C)c3c2C)cc1 (centres undefined),26.2%,
CC(C)C[C@@H](COc1ccccc1)N1CCN(CC(C)C)CCC1=O,5.12%,
